Sampled rows, rich in hits. Any-hit rate of the full collection: about 2.4%.
WRN inhibitor – blocks human WRN helicase | hit rate 0.46% among 360,000 | AID 651768 | WRN helicase unwinding, fluorescent forked duplex, kinetic | Q14191 | Potency, µM (top dose mostly 114 µM), most hits filed as inhibitors; also: nearly all actives have a fitted effect of over 55% in size
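Fluorescence dequenching readout, ex 525 nm/em 598 nm, kinetic mode: forked duplex DNA (100 nM final) with adjacent fluorophore and quencher unwound by WRN (20 nM final) with 2 mM ATP. Compound preincubation 15 min, room temperature.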
POLB inh – blocks human DNA polymerase beta activity; Pol beta primer extension/strand displacement, fluorescence kinetic; Potency, µM (top dose mostly 114 µM), usual class: inhibitors; hit rate 1.3% among 340,000; AID 485314
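Homogeneous kinetic assay of primer extension and strand displacement by 10 nM Pol beta, preincubated 15 min at room temperature with compound before 50 nM substrate (final) was added. Read at 0 and 10 min; four-parameter Hill fit.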
FEN1 inh – blocks human flap endonuclease 1. P39748. Recombinant FEN1 flap cleavage, fluorescence, 15 min. Potency, µM (titrated, usually from 114 µM), usual class: inhibitors. hit rate 0.35% among 390,000. AID 588795; also: nearly all actives have a fitted effect of over 65% in size
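Compounds are tested as a concentration series against 10 nM FEN1; after a 15 min room-temperature preincubation, 50 nM substrate starts cleavage, with plate reads at 0 and 15 min. Normalized responses are fitted by a Hill equation.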
POLI inh – DNA polymerase iota (human) inhibition; hit rate 1% among 390,000; Q9UNA4; Potency, µM (highest dose often 115 µM), actives largely listed as inhibitors; Pol iota fluorescent replication assay, 10 min
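Pol iota at 10 nM preincubated 15 min with compounds at room temperature; reaction started with fluorescent substrate, 50 nM final. Fluorescence read kinetically at 0 and 10 min; buffer-only wells as negative control.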
Pol eta inh-1 – inhibitors of human DNA polymerase eta | recombinant Pol eta, fluorescent DNA replication assay | hit rate 1.2% among 390,000 | Potency, µM (series often up to 114 µM), actives largely listed as inhibitors | Q9Y253
Target sequence (Q9Y253 whole entry, looked up): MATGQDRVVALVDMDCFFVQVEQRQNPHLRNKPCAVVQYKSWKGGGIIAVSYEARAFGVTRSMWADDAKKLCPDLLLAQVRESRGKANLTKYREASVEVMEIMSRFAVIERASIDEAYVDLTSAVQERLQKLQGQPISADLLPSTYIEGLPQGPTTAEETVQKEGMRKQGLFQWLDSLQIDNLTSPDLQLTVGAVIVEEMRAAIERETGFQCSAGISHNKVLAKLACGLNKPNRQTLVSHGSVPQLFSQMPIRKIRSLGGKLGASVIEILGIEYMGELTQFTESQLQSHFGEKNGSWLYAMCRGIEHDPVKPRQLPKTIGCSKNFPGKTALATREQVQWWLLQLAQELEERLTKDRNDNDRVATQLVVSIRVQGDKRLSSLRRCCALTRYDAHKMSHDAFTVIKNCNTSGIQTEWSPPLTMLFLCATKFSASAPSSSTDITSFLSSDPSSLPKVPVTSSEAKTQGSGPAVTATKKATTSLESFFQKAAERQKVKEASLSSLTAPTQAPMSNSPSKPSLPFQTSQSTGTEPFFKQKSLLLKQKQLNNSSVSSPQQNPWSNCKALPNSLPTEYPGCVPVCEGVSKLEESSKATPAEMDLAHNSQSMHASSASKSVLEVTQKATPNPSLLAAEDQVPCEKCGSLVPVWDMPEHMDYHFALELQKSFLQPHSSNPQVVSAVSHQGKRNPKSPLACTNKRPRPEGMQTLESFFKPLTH
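Pol eta at 10 nM preincubated with compounds 15 min at room temperature; reaction started with fluorescent substrate (50 nM final) and read kinetically at 0 and 10 min.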
Pol kappa inh-1 – DNA polymerase kappa (human) inhibition. Q9UBT6. purified Pol kappa, fluorescent DNA synthesis assay, 10 min. hit rate 0.53% among 400,000. AID 588579. Potency, µM (series often up to 107 µM), most hits filed as inhibitors
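Here, compound and 10 nM enzyme are combined for 15 min at room temperature; adding 50 nM substrate (final) starts DNA synthesis, tracked by fluorescence at 0 and 10 min against buffer-only wells.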
PGK validate – TbPGK inhibition, hit validation | TbPGK coupled GAPDH assay, Kinase-Glo luminescence | Potency, µM (titrated, usually from 57.5 µM), actives largely listed as inhibitors | hit rate 79% among 500 | shares compounds with Pol kappa inh-1; also: nearly all actives have a fitted effect of over 65% in size
POLI cherry-pick – Confirm cherry-picked inhibitors of human polymerase iota; shares compounds with Pol kappa inh-1; Pol iota primer extension, TAMRA/BHQ fluorescence; Potency, µM, actives largely listed as inhibitors; hit rate 77% among 1,500; AID 720496
GALK inh confirm – confirmation of human galactokinase (GALK) inhibitors; shares compounds with Pol eta inh-1; purified GALK, Kinase-Glo ATP depletion luminescence; hit rate 70% among 150; Potency, µM (highest dose often 115 µM), hits mostly inhibitors
GALK redox cs – counter-screen for GALK inhibitors: redox cycling H2O2 generation | Phenol red-HRP H2O2 redox cycling, absorbance 600 nm | AID 2035 | Potency, µM (highest dose often 115 µM), usual class: inhibitors | shares compounds with Pol eta inh-1 | hit rate 40% among 150
HEK293 viability – counter-screen for GALK inhibitors: HEK293 cell cytotoxicity | shares compounds with Pol eta inh-1 | HEK-293 viability, ATP luminescence (CellTiter-Glo), 24/48 h | Potency, µM (titrated, usually from 46.1 µM), hits mostly inhibitors | hit rate 10% among 170 | AID 2547
Pol kappa inh-2 – confirmation of human DNA polymerase kappa inhibitors | shares compounds with Pol eta inh-1 | purified Pol-kappa, fluorescent strand-displacement substrate | Potency, µM, hits mostly inhibitors | hit rate 76% among 920
Pol eta inh-2 – confirmation of human DNA polymerase eta inhibitors | shares compounds with Pol eta inh-1 | Pol eta primer extension, TAMRA/BHQ fluorescence, 10 min | AID 720502 | hit rate 64% among 2,600 | Potency, µM, actives largely listed as inhibitors
Hits are given with their value; 0 = inactive; ? = inconclusive; - = no result given; [ ] = remark or other dose. Calls follow the shape of the dose curve; as a rule, active = well fitted curve in the direction sought with a large enough effect; inconclusive = small, poorly fitted or top-dose-only effect, or another doubt; inactive = no such curve, though single readings can be large; an effect the other way counts as inactive or inconclusive.

SMILES	WRN inhibitor	POLB inh	FEN1 inh	POLI inh	Pol eta inh-1	Pol kappa inh-1	POLI cherry-pick	Pol eta inh-2	others
CCN1/C(=C2\SC(=S)N(Cc3ccccc3)C2=O)Sc2ccccc21	0	0	0	?	0	0	-	-
O=C(O)c1ccc(CSc2nc3ccc(NC(=O)c4ccccc4C(=O)O)cc3s2)cc1	?	0	?	?	25µM	0	?	?	Pol kappa inh-2=84
c1ccc(-c2noc(-c3ccc4ccccc4c3)n2)nc1	0	0	0	0	0	0	-	-
O=C(CCN1C(=O)/C(=C\c2ccco2)SC1=S)Nc1ccc(C(=O)O)c(O)c1	50µM	100µM	18µM	0	8.9µM	20µM	19	5.4	Pol kappa inh-2=4.7
O=C(/C=C/c1ccco1)N1CCN(S(=O)(=O)c2ccccc2)CC1	0	-	0	50µM	18µM	?	-	?	PGK validate=9.2µM;Pol kappa inh-2=?
COCCn1c(=O)c(-c2ccc(F)cc2)nc2cnc(N(C)C)nc21	-	-	-	-	-	0	-	-
Cc1c(C(=O)O)sc2nc(/C=C/c3ccccc3OC(F)F)[nH]c(=O)c12	0[11.6 µM]	40µM	?	?	?	0	75	?
Nc1ccc2nc(-c3ccccc3)[nH]c2c1	0	0	0	0	0	0	-	-
COC(=O)C1CCN(C(=O)c2cc(-c3ccco3)nc3ccccc23)CC1	50µM	-	40µM	?	8.9µM	22µM	8.4	15	PGK validate=13µM;Pol kappa inh-2=9.5
C=C(C)C(=O)Nc1cccc(C2=NOC3(C2)C[C@@H](C(N)=O)N(C(=O)CCCCC)C3)c1 (stereo partly specified)	39.8µM	2µM	25.1µM	8.91µM	1.41µM	7.94µM	18.9	3.01	PGK validate=0.58µM
COc1cc(/C=C(\CCC(=O)O)c2nc3ccccc3s2)ccc1OCC(=O)Nc1c(Cl)cccc1Cl	?	-	?	0	?	0	38	76	PGK validate=10µM
COc1cccc(-n2c(SCc3ccc(F)cc3)nc3c([nH]c4ccccc43)c2=O)c1	-	0	0	0	?	0	-	-
COc1ccc(CCNC(=O)Cn2c(=O)c3cccn3c3ccccc32)cc1OC	-	0	0	0	0	0	-	-
Cc1nnc(SCC2=C(C(=O)O)N3C(=O)C(NC(=O)Cn4nc(C(F)F)cc4C)C3SC2)s1 (stereo unspecified)	0[11.6 µM]	?	0	16µM	8.9µM	?	-	27	PGK validate=?
Fc1ccc(Nc2ccnc(-c3ccc4c(c3)OCO4)n2)cc1	-	-	-	-	-	0	-	-
O=C(NNC(=O)c1ccccc1Br)c1ccc2nc[nH]c2c1	0	22.4µM	0	?	22.4µM	?	?	53.6
Cc1cc(F)c(Nc2ncnc3cc(OCc4ccccc4)ccc23)cc1O	-	-	-	-	-	0	-	-
COc1ccc(-n2nc(C(=O)NCC(=O)Nc3ccccn3)c3ccccc3c2=O)cc1Cl	0	?	0	0	10µM	0	15	?
O=C(O)c1ccc(N2CCCCC2)cc1O	0	0	0	0	0	0	-	-
Cc1cc(C)cc(NC(=O)C2CCCN(S(=O)(=O)c3cccc4nsnc34)C2)c1 (stereo unspecified)	-	0	0	0	0	0	-	-
